Assay results reported in PubChem BioAssay.
A number with no mark means an inactive call. No rule for the calls is given here.

Tested on: Aerobactin synthetase IucA (Klebsiella pneumoniae, hypervirulent)
Assay: IucA enzyme inhibition, biochemical, LOPAC library, absorbance readout (AID 1346212);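 also: 100% = no compound wells and 0% = no enzyme wells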
Settings: IucA enzyme assay, absorbance (OD) readout; hits give low values;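 tested at 8 µM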

Question: For NC(N)=Nc1nc(CSCC/C(N)=N/S(N)(=O)=O)cs1, which remaining activity is on record?
Answer: 102%

Question: With N#C/C(=C\c1ccc(O)c(O)c1)C(=O)NCCCNC(=O)/C(C#N)=C/c1ccc(O)c(O)c1 as the compound, how does the remaining activity read?
Answer: 98.2%

Question: Which remaining activity does the source give for NCCS(=O)O here?
Answer: 101%

Question: How did the remaining activity turn out when Nc1ccc(CCNc2ncnc3c2ncn3C2OC(CO)C(O)C2O)cc1 (configuration not stated) was run?
Answer: 124%

Question: With C=C1C(=O)O[C@@H]2[C@H]3O[C@]3(C)CC/C=C(\C)CC[C@@H]12 as the compound, how does the remaining activity read?
Answer: 119%

Question: FC(F)(F)c1cc(CO[C@H]2CCCN[C@H]2c2ccccc2)cc(C(F)(F)F)c1 was tested. Which remaining activity did it give?
Answer: 107%

Question: With Nc1ncnc2c1ncn2C1CCCO1 (configuration not stated) as the compound, how does the remaining activity read?
Answer: 75.8%

Question: For CC(O)C(O)[C@H]1CNc2nc(N)[nH]c(=O)c2N1 (some centres not stated), which remaining activity is on record?
Answer: 102%

Question: C[C@@]12C(=O)OC(=O)[C@]1(C)[C@H]1CC[C@@H]2O1 was tested. Which remaining activity did it give?
Answer: 118%

Question: Which remaining activity does the source give for N[C@H]1CONC1=O here?
Answer: 113%

Question: For CCN(c1nc(N)c(C(=O)N=C(N)N)nc1Cl)C(C)C, which remaining activity is on record?
Answer: 109%

Question: CC1=C(/C=C/C(C)=C/C=C/C(C)=C/C(=O)Nc2ccc(O)cc2)C(C)(C)CCC1 was tested. Which remaining activity did it give?
Answer: 97.1%

Question: For Nc1ccc2c3c(cccc13)C(=O)NC2=O, which remaining activity is on record?
Answer: 112%

Question: Which remaining activity does the source give for Oc1ccc(/C=C/c2ccc(/C=C/c3ccc(O)cc3)c(Br)c2)cc1 here?
Answer: 85%

Question: Which remaining activity does the source give for Cn1ccc2cc3c(cc21)CCN3C(=O)Nc1cccnc1 here?
Answer: 102%

Question: How did the remaining activity turn out when COc1cc2c(cc1OC)[C@@H](c1ccccc1)CN(C)CC2 was run?
Answer: 102%

Question: How did the remaining activity turn out when O=C(c1ccc(OCCCc2cnc[nH]2)cc1)C1CC1 was run?
Answer: 100%
